The nature of assay [1]: growth inhibition of DIPG glioma cells, dose response, cell-based, JHH-DIPG-1, MIPE4.0, CellTiter-Glo, qHTS (AID 1347062; cut-off not given, nearly all actives have AC50 up to about 27 µM;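 for AC50: cells exposed to compound for two days before readout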). The following applies: JHH-DIPG-1 viability, CellTiter-Glo ATP luminescence. Background: Cellular ATP, detected with luciferase, serves as a proxy for viable cell number.
The nature of assay [2]: SU-DIPG-VI glioma cell viability, MIPE4.0 library, CellTiter-Glo luminescence, qHTS (AID 1347066; cut-off not given, nearly all actives have AC50 up to about 30 µM;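 note: cells exposed to compound for 48 hours before readout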). The following applies: CellTiter-Glo ATP luminescence.
A short description of assay [3]: JHH-DIPG-1 glioma cell viability, MIPE5.0 library, CellTiter-Glo luminescence, qHTS (AID 1347067; cut-off not given, nearly all actives have AC50 up to about 26 µM;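 note: cells exposed to compound for 48 hours before readout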). The following applies: JHH-DIPG-1 glioma viability, CellTiter-Glo ATP luminescence.
Assay [4] is described as follows: SU-DIPG-XXV glioma cell viability, MIPE5.0 library, qHTS (AID 1347068; cut-off not given, nearly all actives have IC50 up to about 30 µM;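 for IC50: cells exposed to compound for 48 hours before viability readout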).
A short description of assay [5]: sensitizers of A549 cells to miR-34 induction, primary screen, imaging, A549 dox-inducible miR-34, nuclei and caspase counts (AID 1347080;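 active = compounds whose cell count with miR-34 switched on is under 0.7 times the count with it off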). The following applies: A549 miR-34 inducible, Hoechst nuclei count, 48 h.
The nature of assay [6]: survival rescue of mitochondrial mutant cells in low glucose, primary screen, MELAS cybrids, Rieske KO mouse fibroblasts, CellTiter-Glo (AID 1508586;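 active = mean z-score across replicates of 1.96 or higher in either the MELAS or the Rieske mutant cell line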;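 note: z relative to plate mean and SD of compound and empty wells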).
The nature of assay [7]: ovarian cancer cell viability with rucaparib, profiling panel, oncology-focused library, rucaparib conditional (AID 1508598). The following applies: patient-derived ovarian cancer cells, CellTiter-Glo viability, 144 h, stronger effect = lower value.
For assay [8], the system named is Hepatitis C virus NS3 helicase. As to the kind of experiment: HCV NS3 helicase inhibitors, primary screen, biochemical, fluorescence polarization, LOPAC1280 library (AID 687035; in the data active = inhibition above about 37%). The following applies: Purified HCV NS3 helicase, Cy5-dT15 ssDNA binding fluorescence polarization; stronger effect = higher value; concentration not given here.
Assay [9] can be described thus: Cy5 fluorescence quenching or enhancement artefacts, artefact control for HCV NS3 helicase inhibitor project, biochemical, LOPAC1280 (AID 687037; call rule not given here). The following applies: Cy5-DNA-NS3h complex fluorescence interference counterscreen.
A short description of assay [10]: growth inhibition of DIPG glioma cells, dose response, cell-based, SU-DIPG-IV, MIPE4.0, CellTiter-Glo, qHTS (AID 1347063; cut-off not given, nearly all actives have AC50 up to about 30 µM;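 note: compound exposure lasted 48 hours before the viability readout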). The following applies: SU-DIPG-IV viability, CellTiter-Glo ATP luminescence.
The nature of assay [11]: modifiers of HSF1 nuclear foci, imaging, Selleck Cancer Library (AID 1347162; in the data active = plate-normalised HSF1 focus index below about 0.46). The following applies: human cells, at 10 µM; SSMD: measured here: HSF1 foci SSMD mean; cell count: measured here: cell number; plate-normalised HSF1 focus index: stronger effect = lower value.
The nature of assay [12]: phospholipid biosynthesis inhibitors in animal cells, primary screen, cell-based, LOPAC library, screen 4 (AID 1347384; call rule not given here). The following applies: phospholipid biosynthesis inhibition screen, at 10 µM.
Assay [13] can be described thus: viability rescue of complex I mutant cybrids, primary screen, cell-based, galactose medium, ATP luminescence (AID 1645843;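 active = z-score of at least 1.8 in each of two replicates, scored against plate mean and spread of sample wells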;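 note: positive z means more ATP and so rescue of galactose-driven cybrid death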). The following applies: complex I mutant cybrid cells, 72 h, stronger effect = higher value.
The mark [14] stands for this setting: stronger effect = lower value, cell number ratio, induced over uninduced.
Setting [15] is: measured here: relative caspase fold change +Dox/-Dox.
The mark [16] stands for this setting: measured here: total cells with miR-34 induction, stronger effect = lower value.
Setting [17] is: measured here: total cells without miR-34 induction.
Setting [18] is: MELAS cybrid survival, CellTiter-Glo 48 h, stronger effect = higher value.
The mark [19] stands for this setting: Rieske KO mouse fibroblast survival, CellTiter-Glo 72 h.

“And” between values parts separate entries of the source, which are not always exact repeats. Identical values can stand only once. Inconclusive results are not listed. The source made the active and inactive calls.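 Rule for the calls, unless noted: active = normalized viability below 100% at a tested concentration; inactive = the rest.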

Regarding `CCOc1cc(N2CCC(O)CC2)ccc1Nc1ncc2c(n1)N(C)c1ccccc1C(=O)N2C`, the AC50 – broadly, the concentration at which the activity in the assay is half-maximal – in assay [1] was 7.43 µM (active); in assay [3] it was 20.9 µM (active). In assay [2], the outcome was inactive. Further, the IC50 (in general, the concentration that inhibits the measured activity by half) in assay [4] was 18.6 µM (active). In addition, the fold change in assay [5] (setting [14]) is 0.886 (inactive); in assay [5] (setting [15]) it was 0.548. In addition, the cell count in [5] (setting [16]) came out at 6240; in [5] (setting [17]), 7040. In addition, the z-score in assay [6] (setting [18]) is -0.56 (inactive); in assay [6] (setting [19]), -1.56. The viability – broadly, a read-out of living cells in per cent, often relative to untreated cells – in assay [7] (at 0.000305 µM, OCI-C5x cells, with rucaparib 10 µM, 100% = cells with rucaparib alone) is 123% (inactive); in [7] (at 0.000305 µM, OCI-C5x cells, without rucaparib), 120% (inactive); in assay [7] (at 0.000305 µM, OCI-P5x cells, with rucaparib 20 µM, 100% = cells with rucaparib alone), 94.3% (active); in assay [7] (at 0.000305 µM, OCI-P5x cells, without rucaparib), 101% (inactive); in assay [7] (at 0.00122 µM, OCI-C5x cells, with rucaparib 10 µM, 100% = cells with rucaparib alone) it was 122% (inactive); in assay [7] (at 0.00122 µM, OCI-C5x cells, without rucaparib), 109% (inactive). Further, the viability in assay [7] (at 0.00122 µM, OCI-P5x cells, with rucaparib 20 µM, 100% = cells with rucaparib alone) is 99.4% (active); in [7] (at 0.00122 µM, OCI-P5x cells, without rucaparib), 105% (inactive); in assay [7] (at 0.00488 µM, OCI-C5x cells, with rucaparib 10 µM, 100% = cells with rucaparib alone), 119% (inactive); in [7] (at 0.00488 µM, OCI-C5x cells, without rucaparib), 112% (inactive); in assay [7] (at 0.00488 µM, OCI-P5x cells, with rucaparib 20 µM, 100% = cells with rucaparib alone), 91.8% (active); in [7] (at 0.00488 µM, OCI-P5x cells, without rucaparib), 102% (inactive). Further, the viability in [7] (at 0.0195 µM, OCI-C5x cells, with rucaparib 10 µM, 100% = cells with rucaparib alone) was 124% (inactive); in assay [7] (at 0.0195 µM, OCI-C5x cells, without rucaparib) it was 117% (inactive); in [7] (at 0.0195 µM, OCI-P5x cells, with rucaparib 20 µM, 100% = cells with rucaparib alone) it was 94% (active); in [7] (at 0.0195 µM, OCI-P5x cells, without rucaparib), 99.5% (active); in [7] (at 0.0781 µM, OCI-C5x cells, with rucaparib 10 µM, 100% = cells with rucaparib alone), 131% (inactive); in assay [7] (at 0.0781 µM, OCI-C5x cells, without rucaparib), 124% (inactive). In addition, the viability in assay [7] (at 0.0781 µM, OCI-P5x cells, with rucaparib 20 µM, 100% = cells with rucaparib alone) was 96.6% (active); in [7] (at 0.0781 µM, OCI-P5x cells, without rucaparib), 108% (inactive); in [7] (at 0.313 µM, OCI-C5x cells, with rucaparib 10 µM, 100% = cells with rucaparib alone), 109% (inactive); in assay [7] (at 0.313 µM, OCI-C5x cells, without rucaparib) it was 131% (inactive); in assay [7] (at 0.313 µM, OCI-P5x cells, with rucaparib 20 µM, 100% = cells with rucaparib alone) it was 88.3% (active); in [7] (at 0.313 µM, OCI-P5x cells, without rucaparib) it was 95.6% (active). In addition, the viability in assay [7] (at 1.25 µM, OCI-C5x cells, with rucaparib 10 µM, 100% = cells with rucaparib alone) was 101% (inactive); in [7] (at 1.25 µM, OCI-C5x cells, without rucaparib), 121% (inactive); in assay [7] (at 1.25 µM, OCI-P5x cells, with rucaparib 20 µM, 100% = cells with rucaparib alone), 84.7% (active); in assay [7] (at 1.25 µM, OCI-P5x cells, without rucaparib) it was 90.7% (active); in assay [7] (at 5 µM, OCI-C5x cells, with rucaparib 10 µM, 100% = cells with rucaparib alone), 85.7% (active); in assay [7] (at 5 µM, OCI-C5x cells, without rucaparib), 119% (inactive). Further, the viability in [7] (at 5 µM, OCI-P5x cells, with rucaparib 20 µM, 100% = cells with rucaparib alone) was 35.5% (active); in [7] (at 5 µM, OCI-P5x cells, without rucaparib), 75.3% (active).

Consider `Nc1nc(N)c(N=O)c(OCC2CCCCC2)n1`, for which the inhibition (as a rule, the change of the read-out against control, counted positive when it falls) in [8] is -2% (inactive). Also, the fluorescence ratio (interference) in [9] was 0.9 (inactive). Further, the AC50 in assay [1] was 14.8 µM (active); in [10], 4.69 µM (active); in assay [2] it was 14.8 µM (active). Further, the IC50 in [4] is 14.8 µM (active). The fold change in assay [5] (setting [14]) was 0.992 (inactive) and 0.824 (inactive); in [5] (setting [15]), 0.923 and 0.352. The cell count in [5] (setting [16]) is 8650 and 6730; in assay [5] (setting [17]), 8720 and 8160; in assay [11], 6960. For the same compound, the SSMD in assay [11] was 2.32. The plate-normalised HSF1 focus index in [11] is 1.14 (inactive). In [12], the result was inactive. Besides, the z-score in [6] (setting [18]) is -0.213 (inactive); in assay [6] (setting [19]), -2.45; in [13] it was 1.21 (inactive).

As to `CN[C@@H]1[C@@H](O)[C@@H](O[C@@H]2[C@@H](O)[C@H](O[C@H]3O[C@H](CN)[C@@H](O)[C@H](O)[C@H]3O)[C@@H](N)C[C@H]2NC(=O)[C@@H](O)CN)OC[C@]1(C)O`, the compound was called inactive in [1], in assay [10] and in [2].

Turning to `Cc1ccccc1C(C(=O)NC1CCCCC1)N(C(=O)CNc1ccc(C#N)cc1)c1cccc(F)c1` (configuration not stated), the compound was called inactive in assay [1], in [10], in assay [2], in [3] and in assay [4].

The values are drawn from PubChem BioAssay.
